Compounds without any hit were thinned out: in the full panel of roughly 83,000, 20% have a hit.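 The test compound was applied at a single concentration to cells in 96-well plates for 48 hours, and percent growth was recorded.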 Calls of active or inactive are those of the source. Rule for the calls: active = growth percent below 10; inactive = the rest.
How the values were obtained:
Experiment in all cases: NCI-60 one-dose screen, 48 h (100 = growth as untreated, 0 = no growth, -100 = all killed)
Conditions in all cases: 10 µM
HT29 colon = test system: HT29 colon
SNB-75 CNS = test system: SNB-75 CNS
SNB-19 CNS = test system: SNB-19 CNS
U251 CNS = test system: U251 CNS
PC-3 prostate = test system: PC-3 prostate
SK-MEL-5 melanoma = test system: SK-MEL-5 melanoma
UACC-62 melanoma = test system: UACC-62 melanoma
LOX IMVI melanoma = test system: LOX IMVI melanoma
SK-MEL-28 melanoma = test system: SK-MEL-28 melanoma
SK-MEL-2 melanoma = test system: SK-MEL-2 melanoma
SN12C renal = test system: SN12C renal
UO-31 renal = test system: UO-31 renal
ACHN renal = test system: ACHN renal
A498 renal = test system: A498 renal
CCRF-CEM leukemia = test system: CCRF-CEM leukemia
MOLT-4 leukemia = test system: MOLT-4 leukemia
SR leukemia = test system: SR leukemia
EKVX NSCLC = test system: EKVX NSCLC
TK-10 renal = test system: TK-10 renal
CAKI-1 renal = test system: CAKI-1 renal

Measured: growth

CCN1CCN(c2nc3ccccc3c3c(=O)c4ccccc4sc23)CC1
active: HT29 colon 9.96% | SK-MEL-5 melanoma 7.43% | UACC-62 melanoma 7.97% | MOLT-4 leukemia 2.07% | SR leukemia -11.8%
inactive: SNB-75 CNS 44.5% | SNB-19 CNS 67.2% | U251 CNS 27.9% | PC-3 prostate 43.7% | LOX IMVI melanoma 23.5% | SK-MEL-28 melanoma 31.1% | SK-MEL-2 melanoma 98.5% | SN12C renal 41.6% | UO-31 renal 29.8% | ACHN renal 22.8% | A498 renal 37% | CCRF-CEM leukemia 29.2%

COc1cc2nc(Nc3cccc(C(=O)O)c3)nc(N)c2cc1OC
inactive: HT29 colon 103% | SNB-75 CNS 94.6% | SNB-19 CNS 102% | U251 CNS 99% | PC-3 prostate 90.4% | SK-MEL-5 melanoma 99.7% | UACC-62 melanoma 90.2% | LOX IMVI melanoma 96.3% | SK-MEL-28 melanoma 103% | EKVX NSCLC 95.2% | SN12C renal 95.4% | UO-31 renal 78.3% | TK-10 renal 108% | ACHN renal 93.9% | CAKI-1 renal 93.7% | A498 renal 117% | MOLT-4 leukemia 12.8% | SR leukemia 105%

CN(C)CCN1C(=O)c2cccc3c(-c4ccc5ncn(C6CCCCC6)c5c4)ccc(c23)C1=O
inactive: SNB-75 CNS 40.1% | SNB-19 CNS 23.3% | U251 CNS 12.6% | PC-3 prostate 22% | SK-MEL-5 melanoma 21.4% | UACC-62 melanoma 24.6% | LOX IMVI melanoma 13.8% | SK-MEL-28 melanoma 47.2% | EKVX NSCLC 29.8% | SN12C renal 19.3% | TK-10 renal 26.7% | ACHN renal 13.8% | CAKI-1 renal 25% | CCRF-CEM leukemia 15.4%
active: HT29 colon 7.45% | UO-31 renal 2.42% | A498 renal 4.69% | MOLT-4 leukemia -18.7% | SR leukemia 3.59%

COc1ccc(CN2CCC(N3CCCC3=O)c3cc(Cl)ccc32)cc1 (centres undefined)
inactive: HT29 colon 88.8% | SNB-75 CNS 103% | SNB-19 CNS 99.5% | U251 CNS 105% | PC-3 prostate 84.4% | SK-MEL-5 melanoma 103% | UACC-62 melanoma 85.2% | LOX IMVI melanoma 103% | SK-MEL-28 melanoma 116% | EKVX NSCLC 106% | SN12C renal 99.5% | UO-31 renal 73.6% | TK-10 renal 108% | ACHN renal 101% | CAKI-1 renal 114% | A498 renal 111% | MOLT-4 leukemia 83% | SR leukemia 84.2%

CCc1ccc2c(c1)N(CCO)C1=C(C(=O)OC1)C2c1cc(OC)c(OC)c(OC)c1 (centres undefined)
active: HT29 colon -24.2% | SK-MEL-5 melanoma -14.5% | A498 renal -13.7%
inactive: SNB-75 CNS 49.3% | SNB-19 CNS 21.7% | U251 CNS 10.9% | PC-3 prostate 26.9% | UACC-62 melanoma 16.2% | LOX IMVI melanoma 25% | SK-MEL-28 melanoma 64.5% | EKVX NSCLC 29.9% | SN12C renal 28.8% | UO-31 renal 35.5% | TK-10 renal 57.9% | ACHN renal 32.2% | CAKI-1 renal 11.4% | CCRF-CEM leukemia 10.2% | MOLT-4 leukemia 11.4% | SR leukemia 12%

COc1cccc(C2C3=C(COC3=O)N(CCO)c3cc(OC)ccc32)c1 (centres undefined)
inactive: SNB-75 CNS 27.2% | SNB-19 CNS 33.3% | U251 CNS 12.7% | PC-3 prostate 26.9% | UACC-62 melanoma 14.6% | LOX IMVI melanoma 23.9% | SK-MEL-28 melanoma 56.1% | EKVX NSCLC 40.5% | SN12C renal 27% | UO-31 renal 50.4% | TK-10 renal 51.8% | ACHN renal 31.9% | CAKI-1 renal 36.7% | CCRF-CEM leukemia 15% | MOLT-4 leukemia 19% | SR leukemia 22.3%
active: HT29 colon -8.66% | SK-MEL-5 melanoma -3.6% | A498 renal -6.88%

NC1(C(=O)O)CSSC1
inactive: HT29 colon 90.7% | SNB-75 CNS 40.8% | SNB-19 CNS 36.4% | U251 CNS 15.1% | PC-3 prostate 79.1% | SK-MEL-5 melanoma 69.9% | UACC-62 melanoma 97.4% | LOX IMVI melanoma 32.2% | SK-MEL-28 melanoma 34.8% | EKVX NSCLC 78.9% | SN12C renal 39.5% | UO-31 renal 57.6% | TK-10 renal 64.3% | ACHN renal 49.4% | CAKI-1 renal 101% | A498 renal 56.2% | CCRF-CEM leukemia 78.5% | MOLT-4 leukemia 87.3% | SR leukemia 89.5%

CCOC(=O)CCC(NC(=O)c1ccc(N)cc1)C(=O)OCC (centres undefined)
inactive: HT29 colon 99.4% | SNB-75 CNS 113% | SNB-19 CNS 109% | U251 CNS 105% | PC-3 prostate 89.8% | SK-MEL-5 melanoma 105% | UACC-62 melanoma 103% | LOX IMVI melanoma 100% | SK-MEL-28 melanoma 105% | EKVX NSCLC 121% | SN12C renal 103% | UO-31 renal 76.9% | TK-10 renal 102% | ACHN renal 95.3% | CAKI-1 renal 123% | A498 renal 112% | MOLT-4 leukemia 114% | SR leukemia 121%

Cc1ccc(CC#N)cc1C
inactive: HT29 colon 110% | SNB-75 CNS 101% | SNB-19 CNS 94.6% | U251 CNS 89.9% | PC-3 prostate 164% | SK-MEL-5 melanoma 99.3% | UACC-62 melanoma 103% | LOX IMVI melanoma 96.7% | SK-MEL-28 melanoma 137% | EKVX NSCLC 87.8% | SN12C renal 105% | UO-31 renal 94.4% | TK-10 renal 107% | ACHN renal 94.6% | CAKI-1 renal 45.3% | A498 renal 136% | CCRF-CEM leukemia 128% | MOLT-4 leukemia 93.9% | SR leukemia 89.3%

CC12O[C@H](C[C@@H](O)[C@H]1O)n1c3ccccc3c3c4c(c5c6ccccc6n2c5c31)C(=O)N(CCCN)C4=O
active: LOX IMVI melanoma 1.96% | MOLT-4 leukemia -3.13% | SR leukemia 0.745%
inactive: HT29 colon 11.3% | SNB-75 CNS 49.8% | SNB-19 CNS 26.9% | U251 CNS 14.8% | PC-3 prostate 34% | SK-MEL-5 melanoma 40.6% | UACC-62 melanoma 47.8% | SK-MEL-28 melanoma 92.1% | EKVX NSCLC 54.9% | SN12C renal 36.2% | UO-31 renal 57.6% | TK-10 renal 38.8% | ACHN renal 79.4% | A498 renal 42.3% | CCRF-CEM leukemia 11.2%

COc1ccc2c(c1)N(CCO)C1=C(C(=O)OC1)C2c1ccccc1 (centres undefined)
inactive: SNB-75 CNS 14.6% | SNB-19 CNS 41.1% | U251 CNS 20.9% | PC-3 prostate 27.1% | UACC-62 melanoma 20.1% | LOX IMVI melanoma 43.3% | SK-MEL-28 melanoma 53.7% | EKVX NSCLC 45% | SN12C renal 48.1% | UO-31 renal 47.1% | TK-10 renal 44.7% | ACHN renal 48.6% | CAKI-1 renal 14.9% | CCRF-CEM leukemia 20% | MOLT-4 leukemia 35.4% | SR leukemia 20.7%
active: HT29 colon 1.72% | SK-MEL-5 melanoma 9.35% | A498 renal -5.47%

O=C1CC[C@@H]2CCCC[C@@H]2C1
inactive: HT29 colon 107% | SNB-75 CNS 95.2% | SNB-19 CNS 102% | U251 CNS 108% | PC-3 prostate 85.3% | SK-MEL-5 melanoma 110% | UACC-62 melanoma 94.6% | LOX IMVI melanoma 101% | SK-MEL-28 melanoma 112% | EKVX NSCLC 99.1% | SN12C renal 95.9% | UO-31 renal 75.2% | TK-10 renal 114% | ACHN renal 100% | CAKI-1 renal 102% | A498 renal 108% | MOLT-4 leukemia 96.5% | SR leukemia 94.7%

COc1cc2c(cc1OC)N(CCO)C1=C(C(=O)OC1)C2c1ccc(Cl)c(Cl)c1 (centres undefined)
inactive: HT29 colon 94% | SNB-75 CNS 106% | SNB-19 CNS 98.3% | U251 CNS 96.8% | PC-3 prostate 99.2% | SK-MEL-5 melanoma 99.5% | UACC-62 melanoma 101% | LOX IMVI melanoma 95.9% | SK-MEL-28 melanoma 120% | EKVX NSCLC 87% | SN12C renal 108% | UO-31 renal 82.3% | TK-10 renal 98.7% | ACHN renal 107% | CAKI-1 renal 107% | A498 renal 89.3% | CCRF-CEM leukemia 92.6% | MOLT-4 leukemia 73.7% | SR leukemia 86%

O=C(CC(NC(=O)OCc1ccccc1)C(=O)OCc1ccccc1)OCc1ccccc1 (centres undefined)
inactive: HT29 colon 98.6% | SNB-75 CNS 113% | SNB-19 CNS 109% | U251 CNS 90.4% | PC-3 prostate 93.8% | SK-MEL-5 melanoma 94.1% | UACC-62 melanoma 97.2% | LOX IMVI melanoma 101% | SK-MEL-28 melanoma 108% | EKVX NSCLC 95.7% | SN12C renal 102% | UO-31 renal 103% | TK-10 renal 97.6% | ACHN renal 104% | CAKI-1 renal 99.3% | A498 renal 68.1% | CCRF-CEM leukemia 47.5% | MOLT-4 leukemia 115% | SR leukemia 99.3%

CCc1ccc2c(c1)N(CCO)C1=C(C(=O)OC1)C2c1ccccc1 (centres undefined)
inactive: HT29 colon 86.3% | SNB-75 CNS 88% | SNB-19 CNS 104% | U251 CNS 45.4% | PC-3 prostate 93.5% | SK-MEL-5 melanoma 87.3% | UACC-62 melanoma 70.6% | LOX IMVI melanoma 94.5% | SK-MEL-28 melanoma 90.9% | EKVX NSCLC 104% | SN12C renal 105% | UO-31 renal 88.9% | TK-10 renal 91.8% | ACHN renal 88.6% | CAKI-1 renal 101% | A498 renal 73.4% | CCRF-CEM leukemia 91.9% | MOLT-4 leukemia 83% | SR leukemia 63.6%

CC(=O)c1nc2ccccc2n1CCNC(N)=O
inactive: HT29 colon 35.9% | SNB-75 CNS 24% | SNB-19 CNS 91.7% | U251 CNS 69.8% | PC-3 prostate 72% | SK-MEL-5 melanoma 82.7% | UACC-62 melanoma 86.6% | LOX IMVI melanoma 62.4% | SK-MEL-28 melanoma 89.6% | SK-MEL-2 melanoma 84% | SN12C renal 89.6% | UO-31 renal 78.8% | ACHN renal 91.3% | CAKI-1 renal 105% | A498 renal 78.8% | CCRF-CEM leukemia 68.3% | MOLT-4 leukemia 77.2% | SR leukemia 43.5%

Cc1nc2ccccc2c(N)c1-c1cc(C)c2c(C)nc3ccccc3c2n1
inactive: SNB-19 CNS 22.6% | SK-MEL-5 melanoma 62.1% | UACC-62 melanoma 97% | EKVX NSCLC 68.4% | SN12C renal 57.9% | TK-10 renal 14.3%
active: HT29 colon -93.5% | SNB-75 CNS -77.6% | U251 CNS -76.6% | PC-3 prostate -18.5% | LOX IMVI melanoma -84.7% | SK-MEL-28 melanoma -90.7% | UO-31 renal -95.7% | ACHN renal -92.4% | A498 renal -12.9% | CCRF-CEM leukemia -42.1% | MOLT-4 leukemia -50.8% | SR leukemia -39.5%
